This is one part of a sample in which hits are shown more often than they occur.
IL-1B inflam inh: qHTS for Inhibitors of Inflammasome Signaling: IL-1-beta AlphaLISA Primary Screen | THP-1 LPS/ATP IL-1B secretion, AlphaLISA, 16 h; hits give low values | activity change, % at 57.5 µM | hit rate 4.7% among 360,000; in the data active means activity change below about -50%; inconclusive means mostly about -30% to -49%
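THP-1 cells pretreated 1 hr with compounds (up to 57.5 uM final), then stimulated with LPS (250 ng/mL final) plus ATP (1.25 mM final); secreted IL-1B measured by AlphaLISA after 16 hr, decreased signal indicating inhibition.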
TDP1 cell CPT: qHTS for Inhibitors of human tyrosyl-DNA phosphodiesterase 1 (TDP1): qHTS in cells in presence of CPT. chicken DT40 Tdp1-/-;hTDP1 cells + 20 nM CPT, ATP luminescence, 48 h. hit rate 12% among 420,000. AID 686979, 2013. Potency, µM (titrated, usually from 46.2 µM), inactives show at the highest dose activity change, negative = growth inhibition, usual class: inhibitors; further: potency means the concentration at half of the fitted maximal effect; nearly all actives have a fitted effect of over 55% in size
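Chicken DT40 Tdp1-/- cells stably complemented with human TDP1 were seeded at 400 cells/well in medium containing 20 nM camptothecin, exposed to pin-transferred compounds, and grown at 37 °C for at least 48 hr. Viability was read as ATP luminescence.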
HT1080 IDH1KD tx: qHTS for induction of synthetic lethality in tumor cells producing 2HG: qHTS for the HT-1080-IDH1KD cell line | HT-1080 IDH1 knockdown viability, ATP luminescence, 48 h | Potency, µM (highest dose often 46.1 µM), inactives show at the top dose activity, negative = toxicity, usual class: cytotoxic | hit rate 2% among 360,000 | AID 686971, 2013;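 further: potency means the concentration at half of the fitted maximal effect; 0% = DMSO wells and -100% = cell-free medium wells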
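After a 2 h attachment period, IDH1KD HT-1080 cells took pin-transferred compound for 48 h at 37 °C; ATP-based luminescence after 10 min room-temperature reagent incubation reported viability.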
TDP1 cell noCPT: qHTS for Inhibitors of human tyrosyl-DNA phosphodiesterase 1 (TDP1): qHTS in cells in absence of CPT; DT40 Tdp1-/- hTDP1 cells, no CPT, ATP luminescence, 48 h; Potency, µM (highest dose often 46.2 µM), for inactives: top-dose activity change, negative = growth inhibition, most hits filed as inhibitors; hit rate 15% among 420,000; AID 686978, 2013; further: potency means the concentration at half of the fitted maximal effect; nearly all actives have a fitted effect of over 55% in size
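DT40 Tdp1-/-;hTDP1 cells, no CPT (DMSO vehicle only), 400 cells/well; compounds pin-transferred; ≥48 hr, 37 °C; CellTiter-Glo 30 min RT dark, luminescence read.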
HT1080-NT tox: qHTS for induction of synthetic lethality in tumor cells producing 2HG: qHTS for the HT-1080-NT fibrosarcoma cell line. hit rate 1.6% among 360,000. Potency, µM (series often up to 46.1 µM), without a hit: at the top dose activity, negative = less viability, hits mostly cytotoxic. HT-1080-NT fibrosarcoma viability, CellTiter-Glo ATP luminescence, 48 h;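 further: NT is the 2HG producing partner of a matched IDH1 knockdown line; potency means the concentration at half of the fitted maximal effect; 0% = DMSO-treated cells and -100% = media-only wells without cells; nearly all actives have a fitted effect of over 55% in size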
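Read-out is CellTiter-Glo luminescence after 10 minutes at room temperature, following 48 hours' compound treatment of HT-1080-NT cells (750 cells/well, RPMI, 5% FBS, 37 degrees C).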
12-LOX inh: Primary qHTS assay for inhibitors of human arachidonate 12S-lipoxygenase (ALOX12): Round 2; Polyunsaturated fatty acid lipoxygenase ALOX12 (Homo sapiens), P18054; Potency, µM (highest dose often 108 µM), inactives show at the highest dose activity change, negative = inhibition, actives largely listed as inhibitors; AID 1671190, 2021; purified 12hLO, xylenol orange hydroperoxide absorbance; hit rate 1.1% among 580,000; further: potency means the concentration at half of the fitted maximal effect
Target sequence (P18054 whole entry, looked up): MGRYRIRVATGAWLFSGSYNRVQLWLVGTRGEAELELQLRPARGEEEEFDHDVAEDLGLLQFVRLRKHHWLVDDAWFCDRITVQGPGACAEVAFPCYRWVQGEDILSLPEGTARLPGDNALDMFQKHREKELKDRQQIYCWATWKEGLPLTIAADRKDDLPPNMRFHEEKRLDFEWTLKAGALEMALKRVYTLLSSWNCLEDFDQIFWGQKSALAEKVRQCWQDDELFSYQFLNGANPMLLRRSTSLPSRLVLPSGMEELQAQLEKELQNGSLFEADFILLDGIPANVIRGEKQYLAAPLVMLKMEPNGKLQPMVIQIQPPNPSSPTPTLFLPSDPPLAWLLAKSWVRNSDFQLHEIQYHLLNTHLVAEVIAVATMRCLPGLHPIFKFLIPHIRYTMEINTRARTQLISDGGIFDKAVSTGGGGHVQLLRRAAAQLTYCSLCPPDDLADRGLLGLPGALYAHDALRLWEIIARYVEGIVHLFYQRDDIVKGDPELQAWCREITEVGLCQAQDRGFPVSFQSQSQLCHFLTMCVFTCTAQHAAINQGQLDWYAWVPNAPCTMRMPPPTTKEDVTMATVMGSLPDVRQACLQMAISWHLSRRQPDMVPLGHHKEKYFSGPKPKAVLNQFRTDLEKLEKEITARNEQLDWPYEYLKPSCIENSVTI
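Hydroperoxide product was detected by ferrous iron/xylenol orange as the 573 to 405 nm absorbance ratio. Arachidonic acid at 40 uM (final) was turned over for 30 min at room temperature by 150 nM human 12hLO, pH 7.0 Hepes buffer, after 15 min compound preincubation.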
* = called active by the depositor; ? = inconclusive; nt = not tested or not shown. Unless noted, the call rests on the fitted dose curve; in most records, active means well fitted curve in the direction sought with a large enough effect; inconclusive means small, poorly fitted or top-dose-only effect, or another doubt; inactive means no such curve, though single readings can be large; an effect the other way counts as inactive or inconclusive. Unless noted, on the % scale 0 is the no-effect control and ±100 the full control effect.

SMILES	IL-1B inflam inh	TDP1 cell CPT	HT1080 IDH1KD tx	TDP1 cell noCPT	HT1080-NT tox	12-LOX inh
CN1CCc2nc3sc(C(=O)Nc4ccccc4OC(F)(F)F)c(N)c3cc2C1	nt	?	nt	?	nt	0%
CC(=O)NC(CC(=O)N(Cc1ccccc1)c1cccc(C)c1)c1ccccc1 (stereo not given)	5	0%	11%	-24%	2%	nt
Cc1ccc(NC(=O)C(Sc2nnnn2C2CC2)c2ccccc2)cc1 (stereo not given)	nt	nt	nt	nt	nt	9%
COc1ccc(-c2noc(C3CCCN(C(=O)Nc4ccccc4)C3)n2)cc1 (stereo not given)	-2	26µM*	-2%	?	-14%	-8%
N#C/C(=C/c1ccc(F)cc1)C(N)=S	37	-13%	8%	-27%	18%	-25%
CC(=O)Nc1cccc(-c2cc(NC(C)=O)c3ncc(-c4cccc(C(F)(F)F)c4)n3c2)c1	-3	26µM*	0%	23µM*	-25%	-28%
CC1(C(=O)Nc2ccc(Cl)c(Cl)c2)CCN1C(=O)CC1CCCC1 (stereo not given)	-7	26µM*	12%	?	16%	-2%
Cc1ccc2nc(-c3cccc(S(=O)(=O)N(C)C)c3)cn2c1	-14	?	5%	?	10%	7%
C(=N\Nc1ncnc2ccccc12)/c1ccccc1	49	3.7µM*	?	4.6µM*	23µM*	0%
O=[N+]([O-])c1ccccc1C=NN1CCCCCC1	-16	-29%	-9%	?	-3%	?
Cc1ccc(C2C(C#N)=C(N)Oc3cc(C)oc(=O)c32)o1 (stereo not given)	-5	18µM*	?	18µM*	-28%	?
O=C(CSc1nc2nc[nH]c2c(=O)[nH]1)NCc1ccccc1	nt	nt	nt	nt	nt	0.56µM*
CCCCCCCCCC[n+]1ccc(/C=C/c2c(C)[nH]c3ccccc23)cc1	nt	0.56µM*	nt	0.4µM*	nt	nt
CCNC(=O)CC1C(=O)N(c2ccccc2)C(=O)N1CCOC (stereo not given)	-10	-6%	-4%	5%	16%	0%
COc1ccc(C2(C(=O)NC3CCCc4c3[nH]c3c(Cl)cccc43)CCOCC2)cc1 (stereo not given)	nt	nt	nt	nt	nt	-15%
O=C(/C=C/c1ccccc1)Nc1nc2n(n1)C(c1ccc(Cl)cc1)C=C(c1ccccc1)N2 (stereo not given)	nt	21µM*	nt	23µM*	nt	3%
COCC(C)Nc1nc(-c2ccsc2)nc2ccccc12 (stereo not given)	nt	nt	nt	nt	nt	7%
COCCNC(=O)C1(C)CCCN(Cc2ccc(OCc3ccccc3)cc2)C1 (stereo not given)	-23	26µM*	-11%	21µM*	-5%	-4%
O=C1c2c(nc(CNCc3ccc4c(c3)OCO4)n2Cc2ccccc2)NCCN1Cc1ccccc1	nt	nt	nt	nt	nt	35%
Cc1nc2ccccc2nc1OCC(=O)NCc1ccc2c(c1)OCO2	3	15µM*	?	7.3µM*	-6%	?
CCN(CC)C(=O)C1CCN(Cc2cccc(OCc3ccccc3)c2)CC1	-16	-22%	-1%	?	-1%	?
Cc1ccc(Sc2ncnc(N)c2[N+](=O)[O-])cc1	-27	-26%	0%	?	-20%	-23%
COc1cccc(CNc2cc(C)nc3nc(-c4ccc(C)cc4)nn23)c1	nt	nt	nt	nt	nt	-13%
